Sampled rows, rich in hits. Any-hit rate of the full collection: about 11%.
SW480 rerep = induces DNA re-replication in SW480 colon adenocarcinoma cells. SW480 DNA re-replication, Hoechst DNA content imaging, 48 h. Potency, µM (titrated, usually from 46.1 µM), actives largely listed as activators. actives 1.8% (n = 340,000). AID 624297; also: nearly all actives have a fitted effect of over 55% in size
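Image-based DNA-content assay: after two days of treatment, nuclei were labelled with the DNA dye Hoechst and imaged, and hits were compounds raising the count of nuclei showing high fluorescence intensity.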
MCF10A rerep = DNA re-replication induction in MCF 10a cells; MCF 10A DNA re-replication, Hoechst nuclear intensity, 48 h; Potency, µM (series often up to 46.1 µM), hits mostly activators; actives 2.9% (n = 350,000); also: nearly all actives have a fitted effect of over 50% in size
RORgamma inh = blocks mouse ROR gamma transcriptional activity. actives 5.4% (n = 310,000). Potency, µM (titrated, usually from 53.6 µM), hits mostly inhibitors. Drosophila S2 Gal4-RORgamma UAS-luciferase reporter, 20 h; also: nearly all actives have a fitted effect of over 60% in size
Target sequence (P51450 whole entry, looked up, the tested form may be a part): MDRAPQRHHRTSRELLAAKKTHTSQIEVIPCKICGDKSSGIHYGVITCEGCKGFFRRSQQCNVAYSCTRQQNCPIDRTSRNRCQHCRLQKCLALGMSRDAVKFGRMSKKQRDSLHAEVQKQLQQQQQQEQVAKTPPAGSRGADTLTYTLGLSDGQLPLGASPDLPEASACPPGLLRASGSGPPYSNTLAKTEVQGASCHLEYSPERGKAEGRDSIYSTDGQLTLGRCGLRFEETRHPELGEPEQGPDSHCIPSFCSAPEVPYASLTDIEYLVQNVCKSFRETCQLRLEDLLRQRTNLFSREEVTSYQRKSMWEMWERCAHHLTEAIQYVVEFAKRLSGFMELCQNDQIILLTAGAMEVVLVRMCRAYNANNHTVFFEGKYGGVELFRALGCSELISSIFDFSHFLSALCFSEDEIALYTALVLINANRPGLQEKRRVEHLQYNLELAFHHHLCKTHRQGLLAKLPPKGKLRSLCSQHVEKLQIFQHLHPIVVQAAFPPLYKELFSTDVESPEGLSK
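Luminescence from a UAS-regulated Photinus luciferase reporter in stably transfected Drosophila Schneider cells is measured; decreased signal marks ROR gamma inhibition. Fusion expression is induced by 700 uM copper sulfate for 20 hr.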
IL-1B inflam inh = inflammasome signaling inhibition, IL-1 beta readout. actives 4.7% (n = 360,000). THP-1 LPS/ATP IL-1B secretion, AlphaLISA, 16 h; stronger effect = lower value. activity change, % at 57.5 µM; in the data active = activity change below about -50%; inconclusive = mostly about -30% to -49%
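Secreted IL-1B measured by AlphaLISA bead assay after 16 h compound exposure of THP-1 cells; compounds (final up to 57.5 uM) added 1 h before LPS (250 ng/mL) and ATP (1.25 mM) stimulation; lower signal means less secretion.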
VP16 counter = Gal4-VP16 reporter inhibition counter-screen; Drosophila S2 Gal4-VP16 UAS-luciferase, luminescence, 20 h; Potency, µM (titrated, usually from 53.6 µM), actives largely listed as inhibitors; actives 3.5% (n = 310,000);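 also: Gal4-VP16 expression switched on by copper sulfate through the metallothionein promoter; nearly all actives have a fitted effect of over 50% in size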
Of the large screens only hits and unclear results are named; the others gave an inactive call; ! = a repeat was not active. Unless noted, calls follow the shape of the dose curve; as a rule, active = well fitted curve in the direction sought with a large enough effect; inconclusive = small, poorly fitted or top-dose-only effect, or another doubt; inactive = no such curve, though single readings can be large; an effect the other way counts as inactive or inconclusive.

COc1ccc(C(=O)/C(C#N)=N/Nc2ccccc2[N+](=O)[O-])cc1	SW480 rerep 5.8µM, MCF10A rerep 1.8µM, RORgamma inh inconclusive, VP16 counter inconclusive
CC(C)C[C@H]1CN([C@@H](Cc2ccccc2)CN2CCC[C@@H]2CN2C(=O)C(=O)NC[C@@H]2Cc2ccc(O)cc2)C(=O)C(=O)N1CC1CCCCCC1	none (no result: SW480 rerep, MCF10A rerep, RORgamma inh, VP16 counter)
COc1ccc(NC(=O)/C(C#N)=C\c2ccc(N3CCOCC3)o2)cc1	MCF10A rerep inconclusive, VP16 counter inconclusive
OCCN(CCO)c1nc(N2CCCCC2)c2nc(N(CCO)CCO)nc(N3CCCCC3)c2n1	SW480 rerep 11.6µM!, MCF10A rerep 6.99µM, RORgamma inh inconclusive
O=[N+]([O-])c1cccc(CSc2ncnc3ccccc23)c1	SW480 rerep inconclusive, IL-1B inflam inh -61
CCOc1cccc(CNc2ccc(O)cc2)c1OCc1ccc(Cl)cc1	SW480 rerep inconclusive, MCF10A rerep inconclusive, RORgamma inh inconclusive, VP16 counter inconclusive
Fc1ccccc1/C=C/c1ccc2ccccc2n1	VP16 counter inconclusive
Cc1ccc(C2N(C)c3ccccc3-c3nc4ccccc4n32)o1 (centres undefined)	SW480 rerep inconclusive, MCF10A rerep inconclusive, RORgamma inh 10µM
Cc1ccc(-c2n[nH]c(=S)n2Cc2ccccc2)cc1	SW480 rerep inconclusive, RORgamma inh 2.82µM, VP16 counter 6.31µM
COc1ccc(N=C2C(=S)N(c3ccc(OC)cc3)C(=NS(=O)(=O)c3ccccc3)N2c2ccccc2)cc1	none (no result: RORgamma inh, VP16 counter)
Cc1ccc(S(=O)(=O)N2CCCC2)s1	none
CC(=O)OCCCNc1cc(Sc2ccc(C)cc2)c2nonc2c1[N+](=O)[O-]	SW480 rerep inconclusive, MCF10A rerep inconclusive, IL-1B inflam inh -51, VP16 counter inconclusive
COc1ccc(Nc2ccc3c(c2)=NC2(CCCCC2)[N+]=3[O-])cc1	SW480 rerep 4µM, MCF10A rerep 13µM, RORgamma inh 11µM, IL-1B inflam inh -97, VP16 counter 11µM
Cc1ccc2nc(-c3cccc(Br)c3)c(Cc3cccc(Cl)c3)n2c1	none (no result: SW480 rerep, MCF10A rerep, RORgamma inh, VP16 counter)
O=C(Nc1ccc(Cl)cn1)c1cccc(F)c1	SW480 rerep 10.3µM, MCF10A rerep 13µM
CN(/N=C/c1ccccc1Cl)c1ncc(Cl)cc1C(F)(F)F	MCF10A rerep inconclusive
CN(CC(=O)Nc1c(Cl)cccc1Cl)C(=O)c1ccccc1-c1nc2ccccc2s1	IL-1B inflam inh -52.7 (no result: RORgamma inh, VP16 counter)
COc1ccc(-c2nc(CS(=O)CC(=O)NC(C)CCc3ccccc3)c(C)o2)cc1OC (centres undefined)	none
COC(=O)N/N=C/C1=CCC2CC1C2(C)C (centres undefined)	none
Cc1ccc(-c2nn(-c3ccccc3)cc2C(=O)O)o1	none (no result: SW480 rerep, MCF10A rerep, IL-1B inflam inh)
CC(C)NC(=O)N1CC[C@@]2(CCCN(S(=O)(=O)c3ccccc3)C2)C1	none (no result: SW480 rerep, MCF10A rerep, IL-1B inflam inh)
Cc1cccc(N(CC(O)CN2CCCC2)S(=O)(=O)c2ccccc2)c1 (centres undefined)	none
c1ccc(-c2ccc(C3=Nn4c(nnc4-c4cc(-c5ccccc5)n[nH]4)SC3)cc2)cc1	SW480 rerep inconclusive, MCF10A rerep 15µM, RORgamma inh inconclusive
CN(C)c1ccc(C(=O)c2ccc(N(C)C)c3ccccc23)cc1	SW480 rerep 0.411µM, MCF10A rerep 0.206µM, RORgamma inh inconclusive, VP16 counter inconclusive
CC(/C=C1\SC(=S)N(CC(=O)O)C1=O)=C\c1ccccc1	MCF10A rerep inconclusive
Cc1cc2cc(CNC(=S)Nc3ccc(OC(F)(F)F)cc3)ccc2[nH]1	MCF10A rerep inconclusive, RORgamma inh 18µM, VP16 counter inconclusive
COc1ccc(-c2nn(-c3ccccc3)cc2CNC(=O)c2cccc([N+](=O)[O-])c2)cc1	RORgamma inh inconclusive, IL-1B inflam inh inconclusive, VP16 counter 8.91µM
O=C(Nc1nc2ccccc2[nH]1)C12CC3CC(CC(C3)C1)C2	MCF10A rerep inconclusive, RORgamma inh 6.3µM, VP16 counter 10µM
COc1ccccc1NS(=O)(=O)c1cccc(NC(=O)c2[nH]c(C)c(C(C)=O)c2C)c1	MCF10A rerep inconclusive
N#Cc1nc(-c2ccccc2)oc1NCCCn1ccnc1	none
CCOc1ccc(N/C(SCc2cccc([N+](=O)[O-])c2)=C(/C#N)C(N)=O)cc1	MCF10A rerep inconclusive, IL-1B inflam inh -73
COc1ccc(CN2C(=O)c3cccnc3C2=O)cc1S(=O)(=O)NC1CCCCC1C (centres undefined)	none
C=CCN(CC=C)S(=O)(=O)c1ccc(NC(=S)NC(=O)/C=C/c2ccc(C)cc2)cc1	RORgamma inh 10µM, VP16 counter inconclusive
CC(=O)NC(c1ccco1)c1ccc2cccnc2c1O (centres undefined)	SW480 rerep 3.26µM, MCF10A rerep inconclusive, RORgamma inh 3.55µM, VP16 counter 11.2µM
C=CCc1cccc2cc(C(=O)N3CCN(c4ccccn4)CC3)c(=O)oc12	none
CCN(CC)C(=O)CSc1nc(C)cc(-c2cccs2)c1C#N	RORgamma inh 10µM, IL-1B inflam inh inconclusive
CC(=O)Oc1cccc(N2C(=O)c3ccc(C(=O)Nc4cccnc4)cc3C2=O)c1	none
Cc1ccc2occ(/C=N/NC(=O)c3ccc(O)cc3)c(=O)c2c1	RORgamma inh 20µM
Fc1ccc(-c2nc3ccccn3c2NCc2ccc3c(c2)OCO3)cc1	SW480 rerep inconclusive, MCF10A rerep 11.2µM, RORgamma inh inconclusive
COc1ccccc1-c1csc(C(C)(O)c2ccccc2)n1 (centres undefined)	none (no result: SW480 rerep, MCF10A rerep, RORgamma inh, VP16 counter)
CC(C)OCCCn1c(=S)[nH]c2cc3c(cc2c1=O)OCO3	RORgamma inh 4µM, VP16 counter 6.3µM
COc1cc(/C=N/NC(=S)NCCc2ccccc2)cc(OC)c1OC	MCF10A rerep inconclusive, RORgamma inh 12.6µM, VP16 counter inconclusive
Cc1ccc(C)c(OCC(=O)O/N=C(\N)c2ccccn2)c1	MCF10A rerep 10µM
COc1ccc(OC)c(C(=O)c2coc3ccc(OC(C)=O)cc23)c1	SW480 rerep inconclusive, MCF10A rerep 20.6µM
COC(=O)c1cc(C(=O)Nc2nc3ccccc3[nH]2)cc([N+](=O)[O-])c1	RORgamma inh 1.4µM
COc1ccc(Nc2cc(NCCCO)c([N+](=O)[O-])c3nonc23)cc1	none
COc1ccc(SCCN2CC[C@@H](O)CCC2=O)cc1	none (no result: RORgamma inh, VP16 counter)
CCc1noc(C)c1C(=O)N(CC)CC(=O)Nc1cc(Cl)ccc1C	SW480 rerep inconclusive (no result: RORgamma inh, VP16 counter)
COc1ccc(-c2nc(CS(=O)CC(=O)NC3CCCC(C)C3C)c(C)o2)cc1OC (centres undefined)	none
COc1cccc(CN2CCC(C)(Oc3cccc(Cl)c3)C2)c1OC (centres undefined)	none (no result: SW480 rerep, MCF10A rerep, RORgamma inh, VP16 counter)
O=C(c1cc(NC(=O)C23CC4CC(CC(C4)C2)C3)cc(NC(=O)C23CC4CC(CC(C4)C2)C3)c1)N1CCCCC1	SW480 rerep 13µM
O=C(N/N=C/c1cn(Cc2cccc(F)c2)c2ccccc12)c1cc(O)cc(O)c1	none
CN1C[C@@H]2[C@@H]3C(=O)N(Cc4ccccc4)C(=O)[C@@H]3[C@](C)(C1=O)N2C(=O)c1ccc(Br)cc1	none (no result: RORgamma inh, VP16 counter)

Screening results as filed in PubChem.
